PubChem BioAssay (NCATS)
A number with no mark means an inactive call. The rule behind the calls is not given here.

Tested on: HIV-1 nucleocapsid protein NCp7 (binding to TG oligonucleotide)
Assay: HIV Nucleocapsid (AID 346);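 note: potency is for inhibitors that block NC binding and lower polarization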
Conditions: HIV-1 NC / fluorescein-TGTGTGTG probe, fluorescence polarization
Summary of the method: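 10 nM TG4xF probe with 100 nM nucleocapsid protein in high-salt Hepes pH 7.5 (250mM NaCl) containing 1uM ZnCl2 and reducing agents. Compound inhibition of binding was read as fluorescein polarization after 1 hr at room temperature.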
Potency is the fitted concentration of half-maximal effect.

Structure (SMILES)	Potency [µM]
O=C(c1ccco1)N1CCC2(CCCN(c3ccncc3)C2)CC1	> 20
CCNc1ncc2nc(-c3cccc(C#N)c3)c(=O)n(Cc3cccc(OC)c3)c2n1	17.7
COc1ccc(-c2nc3cnc(Oc4cccc(Cl)c4)nc3n(CCC#N)c2=O)cc1	> 20
Cc1nc2cnc(N3CCNCC3)nc2n(Cc2cccs2)c1=O	> 4
Cc1ccccc1-c1ccc2ncnc(NCCN3CCOCC3)c2c1	> 20
CC(C)CN1CCC2(CC1)CCN(C(=O)c1ccco1)CC2	> 20
COc1ccc2[nH]cc(CCNc3ncncc3-c3ccccc3CN(C)C)c2c1	> 20
Cc1cnc(CNc2nc(-c3ccccc3C)nc3ccccc23)cn1	> 20
CN1CCC2(CC1)CCN(C(=O)c1ccncc1)CC2	> 20
CCNc1ncc2nc(-c3cc(F)cc(F)c3)c(=O)n(CCc3ccccc3)c2n1	> 20
COc1ccc(-c2nc3cnc(N(C)C)nc3n(CCC#N)c2=O)cc1	> 20
CN(C)c1ncc2nc(-c3ccc(F)cc3)c(=O)n(C3CC3)c2n1	> 4
COc1ncc2nc(-c3cn(C)c4ccccc34)c(=O)n(C[C@H]3CCCO3)c2n1	> 20
CC(=O)NCCNc1cc(-c2ccccc2C)ncn1	> 20
CN(C)C(=O)c1ccc(-c2ccc3ncnc(N4CCOCC4)c3c2)cc1	> 20
N#Cc1cccc(-c2ccc3ncnc(NC4CCNCC4)c3c2)c1	> 20
CNc1ncnc2ccc(-c3cccc(OC)c3)cc12	> 20
O=C(c1cc(C(F)(F)F)cc(C(F)(F)F)c1)N1CCC[C@@]2(CCN(c3ccncc3)C2)C1	> 20
COc1ccc(-n2c(=O)c(CCc3ccccc3)nc3cnc(N4CCOCC4)nc32)cc1	> 20
Cc1cnc(CNc2cc(-c3ccc(N(C)C)cc3)ncn2)cn1	> 20

Structure (SMILES)	Potency [µM]
O=c1cnc2cnc(Oc3cccc(Cl)c3)nc2n1Cc1ccc(F)cc1	> 20
Cn1c(=O)c(-c2cc(F)cc(F)c2)nc2cnc(N3CCOCC3)nc21	> 20
CN(C)c1ncc2nc(-c3cc(F)cc(F)c3)c(=O)n(Cc3ccc(F)cc3)c2n1	> 20
O=C(Oc1ccccc1)N1CCC2(CC1)CN(c1ncccn1)C2	> 20
N#CCCn1c(=O)c(-c2ccc(Cl)cc2)nc2cnc(Nc3ccccc3)nc21	> 20
CN(C)c1ccc(-c2nc(N3CCNCC3)c3ccccc3n2)cc1	> 20
COc1cccc(Cn2c(=O)c(-c3ccccc3)nc3cnc(N(C)C)nc32)c1	> 20
N#Cc1ccccc1-c1ccc2ncnc(NCc3ccccc3)c2c1	> 20
COc1ccccc1CNc1cc(-c2ccccc2CN(C)C)ncn1	> 20
N#CCCn1c(=O)c(-c2cc(F)cc(F)c2)nc2cnc(N3CCOCC3)nc21	> 20
N#Cc1cccc(NC(=O)N2CCC3(CC2)CCN(C(=O)c2cccc(F)c2)CC3)c1	> 20
O=C(Nc1cccc(F)c1)N1CCCC2(CCN(C(=O)c3ccncc3)CC2)C1	> 20
COc1ccc(NC(=O)N2CC3(CCN(C(C)=O)CC3)C2)cc1	> 20
CN1CCN(c2nc(-c3ccc(N(C)C)cc3)nc3ccccc23)CC1	> 20
O=c1c(-c2ccc(F)cc2)nc2cnc(Nc3ccccc3)nc2n1C1CC1	> 20
CN(C)C(=O)c1ccc(-c2cncnc2NCc2cccs2)cc1	> 20
COc1ccc(-n2c(=O)c(C)nc3cnc(N(C)C)nc32)cc1	> 20
CS(=O)(=O)N1CCC2(CCCN(c3ccncc3)C2)CC1	> 20
CN1CC[C@@]2(CCCN(C(=O)c3cccn3C)C2)C1	> 20
COc1ccc(C(=O)N2CCC3(CC2)CCN(c2ccccc2)CC3)cc1	> 20
